The values below come from PubChem BioAssay (EPA / NIEHS).

Activity calls are given as the source filed them. The calls were made as follows: active = hit-call score of the fitted dose curve at least 0.9, where 1 is the maximum; inactive = score below 0.9.

What all share (settings): mRNA level, 48 h; actives raise or lower the signal
Read-out in test [1]: Fatty Acid-Binding Protein 1 (FABP1), FABP1 (gene 2168)
Briefly: LTEA_HepaRG_FABP1: Life Technologies and Expression Analysis (LTEA) Assay for Fatty Acid-Binding Protein 1 (FABP1) using HepaRG (AID 2283494). The method, boiled down:
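FABP1 expression by TaqMan qRT-PCR, normalised to three housekeeping genes, in HepaRG cells after 48 h chemical treatment. Eight-point half-log series topping at 100 uM in 0.5% DMSO, duplicates; gain or loss fitted relative to vehicle.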

Read-out in test [2]: Glutathione S-Transferase (GSTA2), GSTA2 (gene 2939)
Briefly: LTEA_HepaRG_GSTA2: Life Technologies and Expression Analysis (LTEA) Assay for Glutathione S-Transferase (GSTA2) using HepaRG (AID 2283497). The method in brief:
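GSTA2 transcript levels came from Fluidigm TaqMan qRT-PCR normalized to three housekeeping genes, fitted in both directions against DMSO. HepaRG cultures received chemicals for 48 h in serum-free induction medium (0.5% DMSO), 8 half-log concentrations up to 100 uM, duplicate.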

Read-out in test [3]: Glutamate-cysteine ligase catalytic (GCLC), GCLC (gene 2729)
The experiment in a line: LTEA_HepaRG_GCLC: Life Technologies and Expression Analysis (LTEA) Assay for Glutamate-cysteine ligase catalytic (GCLC) using HepaRG (AID 2283498). The method, boiled down:
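Expression by TaqMan qRT-PCR, normalized to three housekeeping genes (ACTB, GAPDH, POLR2A), with up- or down-regulation fitted against DMSO. HepaRG cells dosed in duplicate for 48 h with 8 half-log concentrations up to 100 uM, vehicle 0.5% DMSO.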

Read-out in test [4]: growth arrest and DNA damage 45 (GADD45G), GADD45G (gene 10912)
The experiment in a line: LTEA_HepaRG_GADD45G: Life Technologies and Expression Analysis (LTEA) Assay for growth arrest and DNA damage 45 (GADD45G) using HepaRG (AID 2283499). The method, boiled down: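 Differentiated human HepaRG cells in serum-free induction medium were exposed for 48 h to 8 half-log concentrations up to 100 uM in 0.5% DMSO, in duplicate. GADD45G mRNA was measured by TaqMan qRT-PCR, normalised to ACTB, GAPDH and POLR2A, and fitted bidirectionally against DMSO.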

Read-out in test [5]: Glutamate-cysteine ligase regulatory (GCLM), GCLM (gene 2730)
Briefly: LTEA_HepaRG_GCLM: Life Technologies and Expression Analysis (LTEA) Assay for Glutamate-cysteine ligase regulatory (GCLM) using HepaRG (AID 2283500). The method in brief: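 GCLM expression quantified by qRT-PCR, normalized to three housekeeping genes, after 48 h chemical treatment of HepaRG cells in duplicate at 8 concentrations (top 100 uM, half-log steps, 0.5% DMSO). Changes fitted both directions against vehicle.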

Read-out in test [6]: Glutathione S-transferase M3 (GSTM3), GSTM3 (gene 2947)
The experiment in a line: LTEA_HepaRG_GSTM3: Life Technologies and Expression Analysis (LTEA) Assay for Glutathione S-transferase M3 (GSTM3) using HepaRG (AID 2283501). The method in brief:
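Differentiated HepaRG cells in serum-free induction medium were exposed in duplicate for 48 h to 8 half-log concentrations up to 100 uM in 0.5% DMSO. GSTM3 mRNA was measured by TaqMan qRT-PCR, normalized to ACTB/GAPDH/POLR2A, and fitted bidirectionally versus DMSO.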

Read-out in test [7]: Heat shock 70 kDa protein 1 (HSPA1A), gene 3303
Briefly: LTEA_HepaRG_HSPA1A: Life Technologies and Expression Analysis (LTEA) Assay for Heat shock 70 kDa protein 1 (HSPA1A) using HepaRG (AID 2283502). The method in brief:
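HSPA1A expression measured by qRT-PCR with ACTB/GAPDH/POLR2A normalization; curves fitted in both directions relative to DMSO vehicle. Exposure: 48 h in HepaRG cells, duplicate 8-point half-log series from 100 uM, 0.5% DMSO, serum-free induction medium.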

Read-out in test [8]: Hypoxia-inducible factor 1-alpha (Homo sapiens) (UniProt Q16665)
The experiment in a line: LTEA_HepaRG_HIF1A: Life Technologies and Expression Analysis (LTEA) Assay for Hypoxia-inducible factor 1 (HIF1A) Trancription factor using HepaRG (AID 2283503). The method, boiled down:
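HIF1A transcript level read by qRT-PCR (ACTB, GAPDH, POLR2A normalization) after 48 h chemical exposure of HepaRG cultures. Eight half-log concentrations, top 100 uM, 0.5% DMSO vehicle, duplicates; bidirectional curve fit against DMSO baseline.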

Read-out in test [9]: 3-Hydroxy-3-Methylglutaryl-CoA Synthase 2 (HMGCS2), HMGCS2 (gene 3158)
The experiment in a line: LTEA_HepaRG_HMGCS2: Life Technologies and Expression Analysis (LTEA) Assay for 3-Hydroxy-3-Methylglutaryl-CoA Synthase 2 (HMGCS2) using HepaRG (AID 2283504). The method, boiled down: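 Differentiated human HepaRG cells were exposed in duplicate for 48 h in serum-free induction medium to eight concentrations (top 100 uM, half-log steps, 0.5% DMSO). HMGCS2 mRNA was quantified by TaqMan qRT-PCR, normalised to ACTB, GAPDH and POLR2A, then fitted bidirectionally against DMSO.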

Read-out in the next test: HGF (gene 3082)
Briefly: LTEA_HepaRG_HGF: Life Technologies and Expression Analysis (LTEA) Assay for Hepatocyte Growth Facto (HGF) using HepaRG (AID 2283505). The method, boiled down: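 Differentiated human HepaRG cells in serum-free induction medium were exposed in duplicate for 48 h to eight concentrations (top 100 uM, half-log steps, 0.5% DMSO). HGF mRNA was quantified by qRT-PCR, normalized to ACTB, GAPDH and POLR2A.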

Read-out in test [10]: Insulin Like Growth Factor 1 (IGF1), IGF1 (gene 3479)
The experiment in a line: LTEA_HepaRG_IGF1: Life Technologies and Expression Analysis (LTEA) Assay for Insulin Like Growth Factor 1 (IGF1) using HepaRG (AID 2283506). The method, boiled down:
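Expression measured by TaqMan qRT-PCR on a Fluidigm array, with three housekeeping genes for normalisation, after 48 h treatment of HepaRG cells. Top concentration 100 uM with half-log steps, 0.5% DMSO vehicle, bidirectional fit.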

Read-out in test [11]: Intercellular Adhesion Molecule 1 (ICAM1), ICAM1 (gene 3383)
The experiment in a line: LTEA_HepaRG_ICAM1: Life Technologies and Expression Analysis (LTEA) Assay for Intercellular Adhesion Molecule 1 (ICAM1) using HepaRG (AID 2283507). The method in brief:
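Differentiated HepaRG cells in serum-free induction medium were exposed in duplicate for 48 h to eight half-log concentrations up to 100 uM in 0.5% DMSO. Transcript levels were measured by qRT-PCR normalized to ACTB, GAPDH and POLR2A; bidirectional fits relative to DMSO.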

Read-out in test [12]: Insulin-like growth factor-binding protein 1 (IGFBP1), IGFBP1 (gene 3484)
Briefly: LTEA_HepaRG_IGFBP1: Life Technologies and Expression Analysis (LTEA) Assay for Insulin-like growth factor-binding protein 1 (IGFBP1) using HepaRG (AID 2283508). The method in brief:
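Differentiated human HepaRG cells in serum-free induction medium were exposed in duplicate for 48 h to eight concentrations, top 100 uM with half-log dilutions, in 0.5% DMSO. Transcript levels came from qRT-PCR normalised to ACTB, GAPDH and POLR2A, fitted bidirectionally against DMSO.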

Read-out in test [13]: Interleukin 6 (IL6), IL6 (gene 3569)
Briefly: LTEA_HepaRG_IL6: Life Technologies and Expression Analysis (LTEA) Assay for Interleukin 6 (IL6) using HepaRG (AID 2283509). The method in brief: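 Transcript levels, normalized to three housekeeping genes, were quantified by qRT-PCR after 48 h chemical treatment of HepaRG cells. Eight-point half-log series from 100 uM in 0.5% DMSO, duplicates. Fitted both directions against DMSO baseline.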

Read-out in test [14]: Interleukin 6 Receptor (IL6R), IL6R (gene 3570)
The experiment in a line: LTEA_HepaRG_IL6R: Life Technologies and Expression Analysis (LTEA) Assay for Interleukin 6 Receptor (IL6R) using HepaRG (AID 2283510). The method, boiled down:
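IL6R transcript level by qRT-PCR after 48 h chemical exposure (8-point, half-log, max 100 uM, 0.5% DMSO vehicle) of HepaRG cells in serum-free induction medium. Normalized to three housekeeping genes; curves fitted in both directions relative to DMSO.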

Read-out in test [15]: Potassium channel subfamily K member 1 (KCNK1), KCNK1 (gene 3775)
Briefly: LTEA_HepaRG_KCNK1: Life Technologies and Expression Analysis (LTEA) Assay for Potassium channel subfamily K member 1 (KCNK1) using HepaRG (AID 2283511). The method, boiled down: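 KCNK1 transcript measured by TaqMan qRT-PCR against three housekeeping genes, after HepaRG cells were treated 48 h with eight half-log concentrations (top 100 uM, 0.5% DMSO). Curves fitted bidirectionally relative to vehicle.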

Read-out in test [16]: JUN Transcription Factor, JUN (gene 3725)
Briefly: LTEA_HepaRG_JUN: Life Technologies and Expression Analysis (LTEA) Assay for JUN Transcription Factor using HepaRG (AID 2283513). The method in brief: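 mRNA measured by TaqMan qRT-PCR after 48 h chemical exposure of HepaRG cultures; normalization to three housekeeping genes. Duplicate eight-point half-log curves from 100 uM in 0.5% DMSO; gain or loss fitted against DMSO baseline.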

Read-out in test [17]: Cytochrome P450 4A22 (Homo sapiens) (UniProt Q5TCH4)
The experiment in a line: LTEA_HepaRG_CYP4A22: Life Technologies and Expression Analysis (LTEA) Assay for Cytochrome P450 4A22 (CYP4A22) using HepaRG (AID 2283495). The method in brief:
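qRT-PCR of CYP4A22 mRNA (Fluidigm TaqMan, normalized to three housekeeping genes) after 48 h chemical exposure of HepaRG cells; 8-point half-log series, top 100 uM, 0.5% DMSO vehicle. Bidirectional curve fitting vs DMSO baseline.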

Read-out in test [18]: Cytochrome P450 7A1 (Homo sapiens) (UniProt P22680)
Briefly: LTEA_HepaRG_CYP7A1: Life Technologies and Expression Analysis (LTEA) Assay for Cytochrome P450 7A1 (CYP7A1) using HepaRG (AID 2283496). The method in brief: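 HepaRG, 48 h exposure, 8-pt half-log series from 100 uM, 0.5% DMSO vehicle, duplicates. Readout: TaqMan qRT-PCR mRNA vs three housekeeping genes; bidirectional curve fit against DMSO baseline.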

Chain of Hypoxia-inducible factor 1-alpha (Homo sapiens) (Q16665 whole entry, looked up): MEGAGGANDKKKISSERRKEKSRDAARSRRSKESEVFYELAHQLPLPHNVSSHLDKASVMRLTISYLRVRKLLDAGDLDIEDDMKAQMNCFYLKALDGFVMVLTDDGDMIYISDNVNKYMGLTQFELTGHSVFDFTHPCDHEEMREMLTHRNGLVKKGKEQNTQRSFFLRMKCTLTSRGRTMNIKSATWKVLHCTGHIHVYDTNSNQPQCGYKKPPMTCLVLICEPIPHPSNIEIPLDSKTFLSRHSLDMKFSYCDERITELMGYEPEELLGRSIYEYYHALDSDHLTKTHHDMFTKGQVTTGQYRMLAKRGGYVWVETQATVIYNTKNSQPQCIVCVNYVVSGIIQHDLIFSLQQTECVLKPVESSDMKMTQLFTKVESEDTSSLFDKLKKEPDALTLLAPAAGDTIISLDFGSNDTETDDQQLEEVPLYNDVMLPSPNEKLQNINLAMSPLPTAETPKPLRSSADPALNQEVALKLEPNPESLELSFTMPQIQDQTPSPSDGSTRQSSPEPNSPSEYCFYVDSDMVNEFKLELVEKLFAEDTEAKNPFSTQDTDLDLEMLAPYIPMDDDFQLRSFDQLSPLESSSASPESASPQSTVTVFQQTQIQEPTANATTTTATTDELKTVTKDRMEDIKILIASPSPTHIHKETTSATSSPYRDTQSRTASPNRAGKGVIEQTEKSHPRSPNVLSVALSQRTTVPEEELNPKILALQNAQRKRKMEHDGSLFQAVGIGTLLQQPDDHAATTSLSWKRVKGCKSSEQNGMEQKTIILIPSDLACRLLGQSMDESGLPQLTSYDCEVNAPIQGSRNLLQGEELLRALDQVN

In the case of `O=[N+]([O-])c1ccccc1`, the call in [1], in test [2], in [3], in [4], in test [5] and in test [6] was inactive. Moreover, the call (in test [7]; in test [8]; in test [9]; with HGF (gene 3082); in test [10]; in test [11]) was inactive. The molecule was called inactive in test [12], in test [13], in test [14], in test [15] and in test [16].

`ClC(Cl)(Cl)c1ccccc1`: the molecule was classed as inactive in [1], in test [17], in [18], in test [2], in test [3] and in [4]. The call (in [5]; in [6]; in test [7]; in [8]; in test [9]; with HGF (gene 3082)) was inactive. Besides, the result in test [10], in test [11], in test [12], in test [13], in test [14] and in test [15] was inactive. For the same molecule, the molecule was classed as inactive in test [16].

For the molecule `CCOP(=S)(Oc1ccc([N+](=O)[O-])cc1)c1ccccc1` (stereo not drawn), the AC50 was 12.7 µM (active) in [1], 65.7 µM (active) in test [4] and 5.97 µM (active) in test [12]. Further, the call in [17], in test [18], in test [2], in test [5], in [6] and in test [8] was inactive. The call (in test [9]; in the test with HGF (gene 3082); in test [10]; in test [11]; in test [13]; in [14]) was inactive. Further, the outcome in [15] and in test [16] was inactive.

In the case of `CC(Cl)(Cl)C(=O)O`, the molecule was called inactive in test [1], in [17], in test [18], in test [2], in test [3] and in test [4]. Moreover, the result (in [5]; in [6]; in test [7]; in [8]; in test [9]; with HGF (gene 3082)) was inactive. The result in test [10], in [11], in test [12], in test [13], in [14] and in test [15] was inactive. Moreover, the molecule was called inactive in [16].

`Cc1cccc(N)c1`: the call in [1], in [2], in test [3], in test [4], in test [5] and in [6] was inactive. Also, the outcome (in test [7]; in test [8]; in [9]; with HGF (gene 3082); in test [10]; in test [11]) was inactive. The outcome in test [12], in test [13], in [14], in test [15] and in test [16] was inactive.

Regarding `COCCOCCO`, the call in test [1], in [17], in [18], in test [2], in [3] and in test [4] was inactive. Besides, the molecule was called inactive (in test [5]; in [6]; in [7]; in test [8]; in [9]; with HGF (gene 3082)). Besides, the call in test [10], in [11], in [12], in test [13], in [14] and in [15] was inactive. The result in [16] was inactive.
